According to PubChem BioAssay (EPA / NIEHS):
Results filed as inconclusive are left out. The source made the active and inactive calls. Rule for the calls, unless noted: active = hit-call score of the fitted dose curve at least 0.9, where 1 is the maximum; inconclusive = response in the unintended direction; inactive = score below 0.9.

How the values were obtained:
[1] = NVS_IC_rCaBTZCHL: NovaScreen (NVS) Ion Channel Assay for Calcium Channel, Type L, Benzothiazepine Site (CaBTZCHL) (AID 2283337)
Procedure, shortened: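 Rat cortical membrane preparation, cell-free. Radioligand displaced by test chemical; 1.5 h incubation; filtration, scintillation count. DMSO = negative control/baseline. Primary: duplicate, 25 uM; secondary: concentration series.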

[2] = biological target: human Purinergic Receptor P2Y, P2RY1 (gene 5028) (UniProt P47900); test: NVS_GPCR_hPY2: NovaScreen (NVS) G Protein-Coupled Receptor Assay for human Purinergic Receptor P2Y (AID 2283281)
Procedure, shortened: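 Filtration scintillation readout of radioligand displacement on U937 extract, measured 1 h post-dosing. Single 25 uM duplicate screen, then singleton concentration series to 50 uM for chemicals passing threshold; DMSO as baseline.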

[3] = biological target: Retinoic acid receptor alpha (Homo sapiens) (UniProt P10276); test: NVS_NR_hRARa_Agonist: NovaScreen (NVS) Nuclear Receptor Binding Assay for human Retinoic Acid Alpha Receptor Agonism (RAR) (AID 2283361)
Procedure, shortened: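 TR-FRET signal, 2 h post-dosing; cell-free extracted protein; DMSO = baseline, positive fitting direction; 25 uM single-point duplicate, then concentration series for actives.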

[4] = biological target: human CYP2C9, CYP2C9 (gene 1559) (UniProt P11712); test: NVS_ADME_hCYP2C9: NovaScreen (NVS) CYP450-related Enzyme Activity (ADME) Assay for human CYP2C9 (AID 2283108)
Procedure, shortened: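 Recombinant human CYP2C9 expressed in SF9 cells, fluorogenic substrate, fluorescence read 0.75 h after dosing. Chemicals first run in duplicate at 10 uM, with actives followed in concentration series; loss of signal versus acetonitrile baseline.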

[5] = biological target: zebrafish Estrogen Receptor (ESR1), esr1 (gene 259252) (UniProt P57717); test: ATG_zfER1_XSP1: Attagene TRANS-FACTORIAL Multi-Species (XSP1) HepG2 Assay for zebrafish Estrogen Receptor (ESR1) (AID 2283772)
Procedure, shortened: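 Readout: fluorescent reporter mRNA, RT-PCR plus FAM labelling, HpaI digest, capillary electrophoresis; gain-of-signal fit vs DMSO. HepG2, transient multi-reporter TRANS (NR-GAL4 chimera), 24 h chemical exposure, 3 nM 6-alpha-fluorotestosterone co-added.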

[6] = test system: zebrafish Estrogen Receptor (ESR2B), gene 317733; test: ATG_zfER2b_XSP1: Attagene TRANS-FACTORIAL Multi-Species (XSP1) HepG2 Assay for zebrafish Estrogen Receptor (ESR2B) (AID 2283773)
Procedure, shortened: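 Multiplexed TRANS format in transfected HepG2 liver cells, chimeric NR-Gal4 from zebrafish ESR2B. 24 h dosing; medium contains 3 nM 6-alpha-fluorotestosterone. mRNA induction by RT-PCR/CE, positive direction vs DMSO.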

[7] = test system: frog Estrogen Receptor (ESR1), gene 398734; test: ATG_frER1_XSP1: Attagene TRANS-FACTORIAL Multi-Species (XSP1) HepG2 Assay for frog Estrogen Receptor (ESR1) (AID 2283777)
Procedure, shortened: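 Transient MRTU transfection, HepG2 (human liver); 24 h dosing, 3 nM 6α-fluorotestosterone co-added; RNA → RT-PCR → 6-FAM labeling → CE; upward activity vs DMSO.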

[8] = biological target: Peroxisome proliferator-activated receptor gamma (Homo sapiens) (UniProt P37231); test: ATG_hPPARg_XSP1: Attagene TRANS-FACTORIAL Multi-Species (XSP1) HepG2 Assay for human Peroxisome Proliferator-activated Receptor gamma (PPARg) (AID 2283800)
Procedure, shortened: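 Reporter mRNA induction, measured by RT-PCR with capillary electrophoresis 24 h after dosing, scored as gain over DMSO. Transfected HepG2 cells express exogenous NR-Gal4 chimeras driving GAL4-UAS reporters; medium includes 3 nM 6-alpha-fluorotestosterone.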

[9] = STM_H9_NormalizedViability: Cytotoxicity Assessment at 120 hours in the Stemina devTOX quickPredict H9 human embryonic stem cell (hESC)-based Assay (AID 2283784)
Procedure, shortened: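 CellTiter-Fluor RFU, background-subtracted, expressed relative to 0.1% DMSO neutral control by plate. Pluripotent H9 cells; treatment with daily re-dosing. Plates carried 1uM methotrexate (positive) and 5 nM methotrexate (negative) references.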

[10] = biological target: human Tyrosine Protein Kinase Receptor Tie-2 (Tie2), TEK (gene 7010) (UniProt Q02763); test: NVS_ENZ_hTie2: NovaScreen (NVS) Enzymatic Assay for human Tyrosine Protein Kinase Receptor Tie-2 (Tie2) (AID 2283225)
Chain of human Tyrosine Protein Kinase Receptor Tie-2 (Tie2), TEK (gene 7010) (Q02763 whole entry, looked up): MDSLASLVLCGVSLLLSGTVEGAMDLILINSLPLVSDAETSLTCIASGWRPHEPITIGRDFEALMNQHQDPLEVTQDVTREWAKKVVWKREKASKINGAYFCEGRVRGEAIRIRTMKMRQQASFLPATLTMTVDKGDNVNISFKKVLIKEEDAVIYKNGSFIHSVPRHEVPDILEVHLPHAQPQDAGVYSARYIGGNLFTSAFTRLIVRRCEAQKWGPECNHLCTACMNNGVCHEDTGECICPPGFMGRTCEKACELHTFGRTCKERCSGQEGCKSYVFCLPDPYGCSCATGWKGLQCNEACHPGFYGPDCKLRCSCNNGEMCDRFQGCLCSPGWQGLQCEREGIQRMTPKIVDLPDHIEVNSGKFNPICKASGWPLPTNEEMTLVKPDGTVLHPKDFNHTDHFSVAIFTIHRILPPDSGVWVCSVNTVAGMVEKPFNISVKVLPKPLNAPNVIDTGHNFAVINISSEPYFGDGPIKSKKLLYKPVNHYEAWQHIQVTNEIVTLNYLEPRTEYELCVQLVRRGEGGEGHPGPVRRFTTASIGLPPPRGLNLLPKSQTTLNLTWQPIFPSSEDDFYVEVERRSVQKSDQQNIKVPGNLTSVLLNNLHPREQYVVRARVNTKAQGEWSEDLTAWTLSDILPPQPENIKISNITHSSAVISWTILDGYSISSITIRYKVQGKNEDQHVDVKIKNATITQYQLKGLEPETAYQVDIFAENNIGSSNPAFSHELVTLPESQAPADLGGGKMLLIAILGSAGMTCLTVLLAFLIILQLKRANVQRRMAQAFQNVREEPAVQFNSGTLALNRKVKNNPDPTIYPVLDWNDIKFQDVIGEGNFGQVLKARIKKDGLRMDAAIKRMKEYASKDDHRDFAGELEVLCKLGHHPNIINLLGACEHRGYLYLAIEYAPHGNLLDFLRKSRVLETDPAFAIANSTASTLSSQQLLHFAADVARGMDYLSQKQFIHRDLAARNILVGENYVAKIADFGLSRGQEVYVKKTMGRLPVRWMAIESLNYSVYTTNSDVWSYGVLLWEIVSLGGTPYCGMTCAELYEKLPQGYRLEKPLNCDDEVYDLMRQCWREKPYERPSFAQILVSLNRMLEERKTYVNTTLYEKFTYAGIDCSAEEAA
Procedure, shortened: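 Substrate and product were separated by mobility shift and detected by fluorescence after a 1-hour reaction with recombinant Tie2. Chemicals passing a 25 uM single-point screen were titrated to a maximum of 50 uM. Results were normalized to DMSO baseline.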

[11] = read-out: Cyclin D2 (CCND2), CCND2 (gene 894); test: LTEA_HepaRG_CCND2: Life Technologies and Expression Analysis (LTEA) Assay for Cyclin D2 (CCND2) using HepaRG (AID 2283449; active = hit-call score of the fitted dose curve at least 0.9, where 1 is the maximum; inactive = score below 0.9;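 note: CCND2 transcript measured by TaqMan qRT-PCR and normalised to three housekeeping genes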); details: mRNA level, 48 h; actives raise or lower the signal
Procedure, shortened: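 HepaRG, 48 h dosing, 8-pt half-log curve from 100 uM, 0.5% DMSO; duplicate wells. Readout: CCND2 transcript by microfluidic qRT-PCR, housekeeping-normalised; bidirectional fit vs DMSO baseline.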

[12] = read-out: Nuclear factor NF-kappa-B p105 subunit (Homo sapiens) (UniProt P19838); test: LTEA_HepaRG_NFKB1: Life Technologies and Expression Analysis (LTEA) Assay for Nuclear Factor Kappa B Subunit 1 (NFKB1) using HepaRG (AID 2283521; active = hit-call score of the fitted dose curve at least 0.9, where 1 is the maximum; inactive = score below 0.9;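 note: differentiated human HepaRG liver cells in serum-free induction medium; TaqMan qRT-PCR transcript normalised to ACTB GAPDH and POLR2A housekeeping genes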); details: mRNA level, 48 h; actives raise or lower the signal
Procedure, shortened: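 Human HepaRG cells receive eight half-log concentrations, highest 100 uM, for 48 h. NFKB1 expression is then quantified by qRT-PCR and analysed for up- or down-regulation relative to 0.5% DMSO vehicle.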

[13] = Tanguay_ZF_120hpf_CIRC_legacy: (Legacy) Oregon State University Tanguay Lab 120 Hour Post-fertilization zebrafish Assay for Circulatory Malformation (AID 2283651)
Procedure, shortened: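 Static exposure, 6–120 hpf, 28C, sealed and dark; one dechorionated 5D embryo/well; DMSO 0.64% v/v final. Binary circulation endpoint by brightfield; dead embryos not scored.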

[14] = CCTE_Mundy_HCI_Cortical_NOG_NeuronCount: CCTE's Neurite Outgrowth Assay in rat cortical cells for Neuron Count, Mundy Lab (AID 2284236);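 note: neurons counted by imaging betaIII-tubulin and Hoechst stained cortical cells; cells exposed to compound for about 48 hours before fixation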
Procedure, shortened: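 Read-out: neuron number by high-content imaging of betaIII-tubulin (Alexa Fluor-488) and Hoechst-labelled rat primary cortical cells.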

[15] = biological target: CDK2 (gene 1017) (UniProt P24941); test: NVS_ENZ_hCDK2: NovaScreen (NVS) Enzymatic Assay for human Cyclin-Cependent Kinase 2 (CDK2) (AID 2283144)
Procedure, shortened: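 Compounds screened in duplicate at 25 uM, then in singleton concentration-response to a maximum of 50 uM, against recombinant CDK2; kinase activity read 1 hr after dosing by fluorescence with mobility-shift separation of substrate and product.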

[16] = biological target: human Fibroblast Growth Factor Receptor 1 (FGFR1), FGFR1 (gene 2260) (UniProt P11362); test: NVS_ENZ_hFGFR1: NovaScreen (NVS) Enzymatic Assay for human Fibroblast Growth Factor Receptor 1 (FGFR1) (AID 2283159)
Chain of human Fibroblast Growth Factor Receptor 1 (FGFR1), FGFR1 (gene 2260) (P11362 whole entry, looked up): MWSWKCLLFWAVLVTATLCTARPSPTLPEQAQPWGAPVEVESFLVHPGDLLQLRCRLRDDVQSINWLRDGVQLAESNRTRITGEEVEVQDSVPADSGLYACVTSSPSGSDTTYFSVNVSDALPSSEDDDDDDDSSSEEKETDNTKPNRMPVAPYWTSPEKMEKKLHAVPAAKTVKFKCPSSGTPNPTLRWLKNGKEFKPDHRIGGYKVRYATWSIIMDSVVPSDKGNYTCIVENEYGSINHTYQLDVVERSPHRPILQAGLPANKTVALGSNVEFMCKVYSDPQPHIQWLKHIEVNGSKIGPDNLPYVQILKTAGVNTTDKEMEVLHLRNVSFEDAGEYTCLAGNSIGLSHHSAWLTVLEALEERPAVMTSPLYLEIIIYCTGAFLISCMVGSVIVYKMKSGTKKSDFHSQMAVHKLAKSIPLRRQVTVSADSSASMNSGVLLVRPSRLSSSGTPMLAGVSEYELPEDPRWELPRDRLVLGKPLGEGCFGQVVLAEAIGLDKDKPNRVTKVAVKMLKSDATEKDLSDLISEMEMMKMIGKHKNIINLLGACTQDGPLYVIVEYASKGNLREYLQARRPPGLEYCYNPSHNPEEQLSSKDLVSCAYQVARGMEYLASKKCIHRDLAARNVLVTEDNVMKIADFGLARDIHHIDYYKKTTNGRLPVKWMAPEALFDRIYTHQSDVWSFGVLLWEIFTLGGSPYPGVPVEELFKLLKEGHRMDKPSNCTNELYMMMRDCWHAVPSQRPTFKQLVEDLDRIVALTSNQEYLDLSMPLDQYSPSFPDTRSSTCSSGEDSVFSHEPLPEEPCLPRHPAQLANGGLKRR
Procedure, shortened: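 Cell-free recombinant kinase with fluorescent substrate, product separated by electrophoretic mobility shift; read 1 hour after dosing, loss of signal relative to DMSO. Initial screen in duplicate at 25 uM, actives followed in concentration series.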

[17] = biological target: human Protein Tyrosine Phosphatase Receptor Type M (PTPRM), PTPRM (gene 5797) (UniProt P28827); test: NVS_ENZ_hPTPRM: NovaScreen (NVS) Enzymatic Assay for human Protein Tyrosine Phosphatase Receptor Type M (PTPRM) (AID 2283215)
Procedure, shortened: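 Read-out is fluorescence after electrophoretic separation of substrate and product, taken 1.33 h post-dosing with recombinant enzyme. Compounds screened at 25 uM in duplicate, then concentration series for actives; activity as signal loss relative to DMSO.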

[18] = read-out: Fatty Acid-Binding Protein 1 (FABP1), FABP1 (gene 2168); test: LTEA_HepaRG_FABP1: Life Technologies and Expression Analysis (LTEA) Assay for Fatty Acid-Binding Protein 1 (FABP1) using HepaRG (AID 2283494; active = hit-call score of the fitted dose curve at least 0.9, where 1 is the maximum; inactive = score below 0.9); details: mRNA level, 48 h; actives raise or lower the signal
Procedure, shortened: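 qRT-PCR readout of FABP1 transcript (normalized to three housekeeping genes) after 48 h chemical exposure of HepaRG cells; eight concentrations, half-log steps, max 100 uM, 0.5% DMSO vehicle; gain or loss fitted relative to DMSO baseline.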

[19] = read-out: Hypoxia-inducible factor 1-alpha (Homo sapiens) (UniProt Q16665); test: LTEA_HepaRG_HIF1A: Life Technologies and Expression Analysis (LTEA) Assay for Hypoxia-inducible factor 1 (HIF1A) Trancription factor using HepaRG (AID 2283503; active = hit-call score of the fitted dose curve at least 0.9, where 1 is the maximum; inactive = score below 0.9;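 note: HIF1A transcript by TaqMan qRT-PCR normalized to ACTB GAPDH and POLR2A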); details: mRNA level, 48 h; actives raise or lower the signal
Procedure, shortened: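 Gain- or loss-of-signal HIF1A mRNA changes are fitted against a DMSO baseline. HepaRG cultures receive eight concentrations, highest 100 uM, for 48 h in serum-free induction medium with 0.5% DMSO.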

[20] = biological target: human Vascular Endothelial Growth Factor Receptor 3 (VEGFR3), FLT4 (gene 2324) (UniProt P35916); test: NVS_ENZ_hVEGFR3: NovaScreen (NVS) Enzymatic Assay for human Vascular Endothelial Growth Factor Receptor 3 (VEGFR3) (AID 2283229)
Chain of human Vascular Endothelial Growth Factor Receptor 3 (VEGFR3), FLT4 (gene 2324) (P35916 whole entry, looked up): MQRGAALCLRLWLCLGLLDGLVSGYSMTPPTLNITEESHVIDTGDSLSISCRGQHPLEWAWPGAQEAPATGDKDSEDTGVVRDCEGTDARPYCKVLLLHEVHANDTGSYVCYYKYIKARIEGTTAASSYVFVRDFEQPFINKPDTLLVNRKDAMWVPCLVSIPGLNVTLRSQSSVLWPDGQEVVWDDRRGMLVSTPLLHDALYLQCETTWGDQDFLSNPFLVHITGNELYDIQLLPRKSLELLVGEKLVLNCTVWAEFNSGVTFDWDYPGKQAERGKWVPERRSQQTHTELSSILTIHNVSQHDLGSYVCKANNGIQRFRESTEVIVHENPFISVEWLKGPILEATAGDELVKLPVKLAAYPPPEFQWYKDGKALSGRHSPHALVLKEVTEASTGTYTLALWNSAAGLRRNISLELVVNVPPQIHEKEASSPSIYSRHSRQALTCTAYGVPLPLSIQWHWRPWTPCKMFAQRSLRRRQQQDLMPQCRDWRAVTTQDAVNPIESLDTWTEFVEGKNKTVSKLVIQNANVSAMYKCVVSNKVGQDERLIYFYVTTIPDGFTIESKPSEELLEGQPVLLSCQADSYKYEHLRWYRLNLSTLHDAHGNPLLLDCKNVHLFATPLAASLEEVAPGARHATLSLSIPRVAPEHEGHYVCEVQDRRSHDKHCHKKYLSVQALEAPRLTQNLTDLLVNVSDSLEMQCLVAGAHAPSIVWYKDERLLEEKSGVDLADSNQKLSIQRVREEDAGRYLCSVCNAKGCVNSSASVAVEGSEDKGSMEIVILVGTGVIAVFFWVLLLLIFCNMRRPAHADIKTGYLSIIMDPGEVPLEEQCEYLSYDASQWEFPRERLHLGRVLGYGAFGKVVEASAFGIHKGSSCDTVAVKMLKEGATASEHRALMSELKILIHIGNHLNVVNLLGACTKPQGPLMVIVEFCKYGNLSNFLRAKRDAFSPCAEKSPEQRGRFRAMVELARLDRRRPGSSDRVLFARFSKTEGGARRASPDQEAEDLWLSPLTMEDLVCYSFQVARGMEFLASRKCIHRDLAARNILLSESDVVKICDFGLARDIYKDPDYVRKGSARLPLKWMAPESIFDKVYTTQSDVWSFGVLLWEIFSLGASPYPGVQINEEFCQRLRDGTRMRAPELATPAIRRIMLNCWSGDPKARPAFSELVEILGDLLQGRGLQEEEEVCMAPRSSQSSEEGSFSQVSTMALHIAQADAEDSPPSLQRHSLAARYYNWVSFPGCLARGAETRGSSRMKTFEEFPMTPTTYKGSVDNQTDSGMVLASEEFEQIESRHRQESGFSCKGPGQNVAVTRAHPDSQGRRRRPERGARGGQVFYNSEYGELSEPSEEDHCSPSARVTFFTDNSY
Procedure, shortened: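 Chemicals first run in duplicate at 25 uM, with actives re-tested in concentration series to a top of 50 uM. Recombinant VEGFR3 activity measured after 1 h via fluorescence with mobility-shift product separation; inhibition fitted relative to DMSO.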

Chain of Nuclear factor NF-kappa-B p105 subunit (Homo sapiens) (P19838 whole entry, looked up): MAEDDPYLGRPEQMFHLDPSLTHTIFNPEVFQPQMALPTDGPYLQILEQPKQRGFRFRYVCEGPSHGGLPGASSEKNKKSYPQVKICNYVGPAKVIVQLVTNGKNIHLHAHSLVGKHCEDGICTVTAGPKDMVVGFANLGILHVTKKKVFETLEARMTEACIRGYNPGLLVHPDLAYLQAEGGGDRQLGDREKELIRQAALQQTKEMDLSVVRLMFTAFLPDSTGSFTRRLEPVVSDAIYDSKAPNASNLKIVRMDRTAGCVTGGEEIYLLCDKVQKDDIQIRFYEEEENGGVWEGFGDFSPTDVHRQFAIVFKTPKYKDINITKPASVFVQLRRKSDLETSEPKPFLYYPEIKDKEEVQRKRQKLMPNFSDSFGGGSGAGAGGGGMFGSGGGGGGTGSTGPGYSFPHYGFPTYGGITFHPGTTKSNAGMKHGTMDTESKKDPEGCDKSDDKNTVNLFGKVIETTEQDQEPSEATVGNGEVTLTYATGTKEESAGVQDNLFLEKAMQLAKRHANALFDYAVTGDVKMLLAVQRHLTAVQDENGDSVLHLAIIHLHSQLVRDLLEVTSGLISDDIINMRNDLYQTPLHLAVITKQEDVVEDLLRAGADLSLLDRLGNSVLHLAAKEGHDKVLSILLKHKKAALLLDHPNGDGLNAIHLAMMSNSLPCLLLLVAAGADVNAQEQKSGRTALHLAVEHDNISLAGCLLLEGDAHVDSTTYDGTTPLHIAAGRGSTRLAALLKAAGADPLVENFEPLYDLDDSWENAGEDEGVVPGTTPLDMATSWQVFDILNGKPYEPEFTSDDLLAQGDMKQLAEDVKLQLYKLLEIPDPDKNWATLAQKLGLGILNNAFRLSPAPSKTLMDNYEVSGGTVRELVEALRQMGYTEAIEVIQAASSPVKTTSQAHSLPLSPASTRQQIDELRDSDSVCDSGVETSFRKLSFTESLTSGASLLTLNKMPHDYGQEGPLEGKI
Chain of Hypoxia-inducible factor 1-alpha (Homo sapiens) (Q16665 whole entry, looked up): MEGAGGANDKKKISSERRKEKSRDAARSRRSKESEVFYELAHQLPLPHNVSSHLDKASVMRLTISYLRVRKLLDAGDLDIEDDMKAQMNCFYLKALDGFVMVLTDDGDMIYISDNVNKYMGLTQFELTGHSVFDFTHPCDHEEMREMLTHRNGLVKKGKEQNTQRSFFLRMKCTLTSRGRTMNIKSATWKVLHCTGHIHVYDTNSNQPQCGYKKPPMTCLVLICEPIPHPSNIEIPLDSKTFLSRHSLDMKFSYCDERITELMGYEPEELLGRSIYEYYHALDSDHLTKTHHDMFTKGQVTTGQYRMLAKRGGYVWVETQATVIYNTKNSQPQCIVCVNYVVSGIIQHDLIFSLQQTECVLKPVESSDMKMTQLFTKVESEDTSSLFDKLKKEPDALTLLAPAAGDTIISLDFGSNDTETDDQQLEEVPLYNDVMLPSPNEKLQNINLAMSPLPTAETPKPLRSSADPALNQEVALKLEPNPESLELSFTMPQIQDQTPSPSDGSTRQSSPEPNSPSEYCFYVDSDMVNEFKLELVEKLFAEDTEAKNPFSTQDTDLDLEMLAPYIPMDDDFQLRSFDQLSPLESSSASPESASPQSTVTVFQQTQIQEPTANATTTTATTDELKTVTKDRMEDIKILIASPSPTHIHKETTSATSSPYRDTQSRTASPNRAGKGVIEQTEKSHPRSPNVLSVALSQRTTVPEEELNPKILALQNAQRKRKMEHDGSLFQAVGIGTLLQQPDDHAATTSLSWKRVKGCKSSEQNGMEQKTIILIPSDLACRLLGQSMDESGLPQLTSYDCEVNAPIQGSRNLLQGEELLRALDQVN

In the case of O=C(O)CCCc1ccc(N(CCCl)CCCl)cc1, the outcome [1] is reported as “inactive”.

In the case of CCOC(=O)NC(=S)Nc1ccccc1NC(=S)NC(=O)OCC, the outcome [2] is reported as “inactive”.

With O=C=Nc1ccccc1 the AC50 [3] was 9.8 µM (active).

With CC(C)(c1cc(Cl)c(O)c(Cl)c1)c1cc(Cl)c(O)c(Cl)c1 the AC50 [4] was 2.29 µM (active), the outcome [5] was “inactive” and the AC50 [6] was 9.75 µM (active). For the same molecule, the outcome [7] was “inactive” and the AC50 [8] was 2.73 µM (active).

In the case of O=c1c2ccccc2c(=O)c2c1cc(Cl)c1[nH]c3c([nH]c12)c(Cl)cc1c(=O)c2ccccc2c(=O)c13, the outcome [9] is reported as “inactive”.

With O=C(CCl)c1ccccc1 the outcome [10] was “inactive”, the outcome [11] was “inactive” and the outcome [12] was “inactive”. For the same molecule, the outcome [13] was “inactive”.

In the case of Cc1ccc(OP(=O)(Oc2ccc(C)cc2)Oc2ccc(C)cc2)cc1 (tested in a mixture with another compound), the outcome [9] is reported as “inactive” and the AC50 [14] is reported as 25.6 µM (active).

In the case of N#CCCCCC#N, the outcome [15] is reported as “inactive”, the outcome [16] is reported as “inactive” and the outcome [17] is reported as “inactive”. The outcome [11] was “inactive”, the outcome [18] was “inactive” and the outcome [19] was “inactive”. For the same molecule, the outcome [13] was “inactive”.

In the case of CC1(C)[C@H](C(=O)O[C@H](C#N)c2cccc(Oc3ccccc3)c2)[C@@H]1C=C(Br)Br, the outcome [14] is reported as “inactive”.

For O=[N+]([O-])c1ccc(Cl)cc1, the outcome [15] was “inactive”, the outcome [16] was “inactive” and the outcome [17] was “inactive”. The outcome [10] was “inactive”, the outcome [20] was “inactive” and the outcome [18] was “inactive”. The outcome [19] was “inactive” and the outcome [12] was “inactive”.

In the case of CC(Cc1ccc(C(C)(C)C)cc1)CN1C[C@@H](C)O[C@@H](C)C1 (some centres not stated), the outcome [20] is reported as “inactive”.
